# Bioassay records deposited in PubChem by National Center for Advancing Translational Sciences (NCATS).
# S2 tox: reduces viability in counter-screen for ATXN expression inhibitors; S2 cells (HEK-293 line with an ATXN2-luciferase reporter) viability, CellTiter-Fluor protease fluorescence, 24 h; Potency, µM (series often up to 56.7 µM), actives largely listed as cytotoxic; 400,000 compounds, 0.49% hits; AID 651635; further: potency means the concentration at half of the fitted maximal effect; nearly all actives have a fitted effect of over 40% in size
# USP2a block: USP2a (human) protease inhibition. O75604. USP2 core, Ub-CHOP2 coupled fluorogenic reporter, 485/531. Potency, µM (series often up to 38.3 µM), for inactives: at the top dose activity change, negative = inhibition, usual class: inhibitors. 330,000 compounds, 0.01% hits. AID 463254;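 further: potency means the concentration at half of the fitted maximal effect; plate controls were DMSO wells for no effect and full inhibition by NEM control for full effect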
#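 Cell-free coupled assay: 10nM USP2 core preincubated 30min RT with compound in Tris-HCl pH 8.0/CaCl2/CHAPS buffer, then 25nM Ub-CHOP2 and 25nM reporter substrate; fluorescence (Ex 485/Em 531) read after 60min RT, normalized to NEM inhibition, concentration-response curves fitted.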
# ATXN2 expr inh: inhibitors of ATXN2 expression; HEK-293 ATXN2-luciferase reporter, luminescence, 24 h; Potency, µM (highest dose often 57 µM), without a hit: top-dose activity change, negative = inhibition, actives largely listed as inhibitors; 360,000 compounds, 0.72% hits; further: potency means the concentration at half of the fitted maximal effect; on the % scale 0 is the no-effect control and ±100 the full control effect; nearly all actives have a fitted effect of over 55% in size
#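 ATXN2-luciferase reporter cells (luciferase flanked by upstream and downstream ATXN2 gene portions) were treated 24 h at 37 °C with compounds at up to 57 uM. SteadyGlo luminescence gave expression; GF-AFC fluorescence gave viability.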
# USP1-UAF1 inh: USP1/UAF1 (human) deubiquitinase inhibition | O94782 | recombinant USP1/UAF1, Ub-Rhodamine cleavage fluorescence | Potency, µM (doses to about 57.1 µM), inactives show top-dose activity change, negative = inhibition, hits mostly inhibitors | 390,000 compounds, 0.23% hits; further: potency means the concentration at half of the fitted maximal effect; on the % scale 0 is the no-effect control and ±100 the full control effect; nearly all actives have a fitted effect of over 60% in size
# Target sequence (O94782 whole entry, looked up): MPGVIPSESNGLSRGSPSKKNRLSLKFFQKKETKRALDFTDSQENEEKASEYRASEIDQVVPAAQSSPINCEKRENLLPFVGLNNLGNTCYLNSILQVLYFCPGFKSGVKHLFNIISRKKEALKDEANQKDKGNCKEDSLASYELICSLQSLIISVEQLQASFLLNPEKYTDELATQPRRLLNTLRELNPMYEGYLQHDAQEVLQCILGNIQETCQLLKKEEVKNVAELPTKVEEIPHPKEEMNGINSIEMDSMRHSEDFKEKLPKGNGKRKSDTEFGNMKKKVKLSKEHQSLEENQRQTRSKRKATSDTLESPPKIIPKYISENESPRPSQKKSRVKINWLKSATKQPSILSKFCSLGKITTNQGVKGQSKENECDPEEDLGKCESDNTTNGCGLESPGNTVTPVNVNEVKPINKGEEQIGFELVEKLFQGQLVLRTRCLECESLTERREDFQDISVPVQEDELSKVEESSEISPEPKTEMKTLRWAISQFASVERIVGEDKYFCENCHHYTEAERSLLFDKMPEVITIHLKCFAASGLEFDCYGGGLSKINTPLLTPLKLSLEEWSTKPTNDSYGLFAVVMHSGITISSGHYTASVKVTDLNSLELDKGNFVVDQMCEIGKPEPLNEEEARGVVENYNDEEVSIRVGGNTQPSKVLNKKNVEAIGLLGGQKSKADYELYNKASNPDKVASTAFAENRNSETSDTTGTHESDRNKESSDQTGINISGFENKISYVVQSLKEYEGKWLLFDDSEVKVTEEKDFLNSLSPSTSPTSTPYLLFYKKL
#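 1 nM enzyme complex + cpd, 15 min RT; start with Ub-Rho 150nM final; kinetic fluorescence ex 480/em 540, 6 reads q60 s. Buffer 50mM HEPES pH 7.8, 0.5mM EDTA, 0.1 mg/ml BSA, 1mM TCEP, 0.01% Tween-20.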
# IL1B secr inh: blocks inflammasome-driven IL-1 beta release; activity change, % at 57.5 µM; AID 743279; THP-1 LPS/ATP IL-1B secretion, AlphaLISA, 16 h; stronger effect = lower value; 360,000 compounds, 4.7% hits; in the data active means activity change below about -50%; inconclusive means mostly about -30% to -49%; further: on the % scale 0 is the no-effect control and ±100 the full control effect
#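 Secreted IL-1B measured by AlphaLISA bead assay after 16 h compound exposure of THP-1 cells; compounds (final up to 57.5 uM) added 1 h before LPS (250 ng/mL) and ATP (1.25 mM) stimulation; lower signal means less secretion.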
# Active calls of the source: *; i = inactive; ? = inconclusive; . = no result shown; [ ] = remark or other dose. Hits are enriched below; roughly 4.8% of the tested compounds scored in any of these assays. Unless noted, the call rests on the fitted dose curve; in most records, active means well fitted curve in the direction sought with a large enough effect; inconclusive means small, poorly fitted or top-dose-only effect, or another doubt; inactive means no such curve, though single readings can be large; an effect the other way counts as inactive or inconclusive.
SMILES,S2 tox,USP2a block,ATXN2 expr inh,USP1-UAF1 inh,IL1B secr inh
COc1ccccc1C1CCN(Cc2ccc3ccccc3c2)CC1,?,-0.7%,?,-10.6%,-60.9*
Cc1nc2c(=O)n(C)c(=O)n(C)c2nc1Cl,29.9µM*,4.9%,?,-2.8%,-98.5*
O=C(CSc1ncc2c(n1)-c1cc(Cl)ccc1N(Cc1ccccc1F)S2(=O)=O)Nc1cccc(C(F)(F)F)c1,i,.,6.7%,-21.6%,.
COc1cc(C(C)=O)ccc1OCC(O)CN1CCN(c2ccccn2)CC1 (stereo not drawn),i,-0.9%,12.3%,-6.6%,-56.3*
COc1cccc(C(=O)NCCN2CCC(n3c(=O)[nH]c4ccccc43)CC2)c1,i,.,14.6%,.,.
COc1ccc(C2=NN(C(=O)CN3CCCCC3)C(c3ccc(OC)cc3)C2)cc1 (stereo not drawn),i,0.0%,1.3%,-23.1%,-12.2
CC(C)Cc1ccc(-c2cc3nc(NCCCn4ccnc4)ccn3n2)cc1,i,.,4.7%,.,-2.3
CC(C)CNC(=O)c1c(N)n(/N=C/c2cccnc2)c2nc3ccccc3nc12,.,0.7%,.,.,.
O=C1C(C2=C(O)c3ccccc3C2=O)=Nc2ccccc21,?,-5.7%,?,14.1µM*,-93.4*
COc1ccc(CN2CCCC(CO)(Cc3ccc(F)cc3)C2)cc1C (stereo not drawn),i,-3.5%,?,-7.8%,-60.9*
COc1ccc(N=Cc2nc(-c3ccco3)oc2O)cc1,i,-0.6%,-4.6%,-17.4%,-22.2
S=c1[nH]nc(-c2ccco2)n1/N=C/C(Cl)=C/c1ccccc1,?,-0.2%,38.8%,?,?
COC(=O)C(Cc1ccccc1)NC(=O)c1cc(=O)[nH]c2ccccc12 (stereo not drawn),i,6.9%,-0.6%,5.0%,-102.6*
CC(C)C(=O)N1CCN(c2ccc(NC(=O)c3cccs3)cc2Cl)CC1,?,4.1%,-16.7%,-20.5%,-83.0*
CN1CCC(N2CCN(C3CN(Cc4cn(Cc5ccc(F)cc5)nn4)S(=O)(=O)C3)CC2)CC1 (stereo not drawn),i,.,2.6%,.,2.6
COCCN(CC(=O)Nc1cccc(C)c1C)C(=O)C1(c2ccc(Cl)cc2)CCC1,i,-0.4%,-15.8%,-22.1%,-53.1*
CC1CCC2(CC1)NC(=O)N(CC(=O)NC1CCCCC1C)C2=O (stereo not drawn),i,1.6%,-3.7%,-0.2%,-10.4
COc1cccc(N=c2oc3cc(O)ccc3cc2C(=O)NCC2CCCO2)c1 (stereo not drawn),?,0.1%,-5.0%,-22.1%,-86.5*
CCOc1ccc(CC(=O)N2CCN=C2SCc2ccc([N+](=O)[O-])cc2)cc1,i,12.9%,22.0%,-10.3%,-96.5*
C=CCn1c(O)c(N=O)c2ccccc21,i,-1.1%,2.6%,-24.8%,?
COc1ccc(CN2CCN(CC=C(C)C)C(CCO)C2)cc1Cn1cccn1 (stereo not drawn),i,0.7%,-0.3%,-8.9%,0.0
CNC(=S)NN=C(C)CCCC(C)=NNC(=S)NC,?,.,10.6µM*,1.9%,-104.8*
O=C(C=Cc1ccc(O)cc1)c1ccc(O)cc1O,.,.,38.9%,.,.
Oc1ccccc1-c1cc(C(F)(F)C(F)F)nc(-c2ccccc2)n1,i,-1.4%,-8.0%,3.1%,-9.1
COc1cc(NC(=O)c2ccccc2)c(OC)cc1NC(=O)CN1CCN(c2ccccn2)CC1,?,-7.2%,-17.8%,-23.9%,?
SMILES,S2 tox,USP2a block,ATXN2 expr inh,USP1-UAF1 inh,IL1B secr inh
CC(C)CC(NC(=O)c1ccc(Cl)cc1)C(=O)OCC(=O)c1ccc2c(c1)NC(=O)CO2 (stereo not drawn),22.4µM*,1.6%,25.1µM*,-3.3%,-85.7*
C=CCS(=O)(=O)c1nc2ccccc2s1,.,-1.9%,?,-19.8%,-115.0*
CC(C)c1ccccc1NC(=O)CN(c1ccccc1)S(=O)(=O)N(C)C,i,.,-0.9%,-22.5%,.
COc1ccc(-n2c(SCc3nc(-c4ccc(C)cc4)no3)nnc2-c2ccncc2)cc1,?,.,-16.6%,-24.7%,.
Nc1nnnn1-c1ccccc1,i,.,-5.9%,.,.
Cc1cc(C)n(-c2ccc(C(=O)N3CCc4c(cnc(C)c4CNC(=O)c4ccccc4F)C3)cc2)n1,i,.,.,.,.
Cc1ccc(NC(=O)CCC(=O)NNC(=S)Nc2ccc(F)cc2F)cc1C,i,-3.8%,-0.7%,-13.2%,32.4
CC(C)(C)c1ccc(-c2noc(CCC(=O)NCc3ccco3)n2)cc1,i,-0.4%,.,-5.0%,-57.1*
CCCCCCCCN1C(=O)[C@H](CC(=O)NCc2cccc(C(F)(F)F)c2)C[C@@]2(C(=O)OCC)CCCC=C12,?,.,-8.4%,.,-52.6*
COc1cc(Cl)c(C)cc1NC(=O)c1ccccc1NC(=O)CN1CCN(c2ccccn2)CC1,i,.,.,-12.6%,-66.3*
Cc1ccc(/C=C2/SC(=S)N(CCCC(=O)Nc3ccc(O)cc3)C2=O)cc1,?,-0.2%,2.51µM*,-6.9%,-62.3*
Cc1ccc(-c2noc(CNC(=O)COc3cc(C)c(Br)c(C)c3)n2)cc1,.,.,.,2.1%,.
CN(CCOc1ccc(Br)cc1)CC(O)COc1ccc(C#N)cc1 (stereo not drawn),i,-2.1%,?,-9.9%,-87.4*
COc1cc(CN2CCN(Cc3cccc(OC)c3OC)CC2)cc(OC)c1,i,4.7%,-2.2%,-10.5%,18.2
O=C1NC[C@H](Cc2ccccc2)N(C[C@H]2CCCN2C[C@H](Cc2ccccc2)N2C[C@H](Cc3ccc(O)cc3)N(CCc3ccccc3)C(=O)C2=O)C1=O,?,.,-20.3%,-13.7%,-52.4*
CCN(C(=O)CSc1ncccc1C(=O)Oc1cccc([N+](=O)[O-])c1)c1cccc(C)c1,i,1.6%,-8.9%,-5.2%,-55.4*
C/C(=N\NC(=O)c1ccccc1OCc1ccc(F)cc1)c1ccccn1,?,1.1%,.,-22.6%,51.9
COc1ccc(C2=NN(C(=O)CN3CCCC3)C(c3ccc(OC)cc3)C2)cc1 (stereo not drawn),i,6.2%,-1.7%,-7.1%,-62.3*
Cn1cnc([N+](=O)[O-])c1S(=O)(=O)Oc1ccccc1,.,.,?,?,-93.8*
CC(C)c1ccc(NC(=O)CN2C(=O)NC(Cc3c[nH]c4ccccc34)C2=O)cc1 (stereo not drawn),?,-1.8%,-15.1%,-7.9%,-58.9*
Cc1ccc(C2CC2/C(=N/O)c2ccc(F)cc2)cc1 (stereo not drawn),i,1.7%,15.5%,-19.5%,?
O=C(c1ccc(F)cc1)N1CCC(c2nc(-c3ccc(S(=O)(=O)N4CCCC4)cc3)no2)CC1,.,.,.,-4.1%,.
CCN1CCN(C(CC(C)C)c2nnnn2CS(=O)(=O)c2ccc(C)cc2)CC1 (stereo not drawn),.,0.8%,-1.8%[11.3 µM],-14.8%,-73.1*
CCOC(=O)C1=C(c2ccccc2)NC(N)=NC1c1ccc(OCc2ccc(C(=O)OC)cc2)cc1 (stereo not drawn),28.2µM*,-27.0%,25.1µM*,-23.2%,-66.6*
COc1cc(OC)cc(C(=O)NNC(=O)C(CCC(N)=O)NS(=O)(=O)c2ccc(Cl)cc2)c1 (stereo not drawn),i,.,-0.3%,-9.4%,12.0
